Assay [1] can be described thus: NCI Yeast Anticancer Drug Screen. Data for the rad50 strain (AID 155).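 Also: 0% = growth of vehicle-only cultures of the same strain.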 As to conditions: S. cerevisiae rad50 strain growth inhibition, hits give high values. An outline of the steps:
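Yeast carrying a defined DNA repair defect were exposed to test compounds, and growth was compared with vehicle-treated controls to give percent inhibition.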

A short description of assay [2]: NCI Yeast Anticancer Drug Screen. Data for the mec2-1 strain (AID 157). Conditions: S. cerevisiae mec2-1 strain, hits give high values. An outline of the steps:
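Mutant yeast (mec2-1) grown with compound; growth inhibition relative to vehicle control reported.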

A short description of assay [3]: NCI Yeast Anticancer Drug Screen. Data for the sgs1 mgt1 strain (AID 161).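 Also: 0% = growth of cultures given vehicle only.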 As to conditions: S. cerevisiae sgs1 mgt1 strain, hits give high values. An outline of the steps: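 This yeast growth screen uses a strain with defined DNA-repair lesions; compound-treated growth is compared with vehicle-treated growth.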
Assay [4] can be described thus: NCI Yeast Anticancer Drug Screen. Data for the cln2 rad14 strain (AID 165).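 Also: 0% = growth equal to vehicle treated cultures.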 As to conditions: S. cerevisiae cln2 rad14 strain, hits give high values. A digest of the protocol:
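Readout is yeast growth inhibition versus vehicle-treated controls, using a strain with cln2 and rad14 alterations exposed to compound.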

Assay [5] can be described thus: NCI Yeast Anticancer Drug Screen. Data for the bub3 strain (AID 167). As to conditions: S. cerevisiae bub3 mutant strain, hits give high values. A digest of the protocol: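 Compounds were applied to a genetically altered yeast strain carrying a cell-cycle control defect. Growth inhibition was scored against vehicle-treated controls.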
The nature of assay [6]: NCI Yeast Anticancer Drug Screen. Data for the mlh1 rad18 strain (AID 175). As to conditions: S. cerevisiae mlh1 rad18 strain growth inhibition, hits give high values. A digest of the protocol:
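Genetically defined yeast (DNA repair-deficient) exposed to compounds; growth inhibition determined relative to vehicle.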

The mark [7] stands for this setting: at 5.0 µM (retest, dose inferred, filed as 0.5).
Setting [8] is: at 50.0 µM (retest, dose inferred, filed as 5.0).

The values that follow come from PubChem BioAssay (NCI).

SMILES strings stand for the structures. The panel holds about 79,000 compounds, 15% with a hit somewhere; the sample as a whole holds those more often. Values without a mark were called inactive. Calls of active or inactive are those of the source. Rule as the data show it: active = growth inhibition above about 70%; inactive = the rest.

Consider `CC(=O)Nc1ccc(-c2ccccc2)cc1[N+](=O)[O-]`, for which the growth inhibition in assay [1] (setting [7]) is -3%; in assay [1] (setting [8]), 4%; in assay [1] (at 50.0 µM), 14.9%; in assay [2] (setting [7]) it was -4%; in assay [2] (setting [8]), 0%; in assay [2] (at 50.0 µM), 16.6%. For the same molecule, the growth inhibition in assay [3] (setting [7]) was -2%; in assay [3] (setting [8]) it was 0%; in assay [3] (at 50.0 µM), -24.1%; in assay [4] (setting [7]), 0%; in assay [4] (setting [8]) it was -7%; in assay [4] (at 50.0 µM), -113%. Further, the growth inhibition in assay [5] (setting [7]) was 1%; in assay [5] (setting [8]), 5%; in assay [5] (at 50.0 µM), 44.4%; in assay [6] (setting [7]) it was -2%; in assay [6] (setting [8]), 2%; in assay [6] (at 50.0 µM), 41.7%.

`O=S1(=O)CCc2ccccc2C(Br)C1Br` (configuration not stated): the growth inhibition is 13% in assay [1] (setting [7]); 98% (active) in assay [1] (setting [8]); 100% (active) in assay [1] (at 50.0 µM); 7% in assay [2] (setting [7]); 99% (active) in assay [2] (setting [8]); 99.6% (active) in assay [2] (at 50.0 µM). In addition, the growth inhibition was 15% in assay [3] (setting [7]); 12% in assay [3] (setting [8]); 99.5% (active) in assay [3] (at 50.0 µM); 17% in assay [4] (setting [7]); 99% (active) in assay [4] (setting [8]); 98.3% (active) in assay [4] (at 50.0 µM). Besides, the growth inhibition was -6% in assay [5] (setting [7]); 99% (active) in assay [5] (setting [8]); 98.2% (active) in assay [5] (at 50.0 µM); 10% in assay [6] (setting [7]); 99% (active) in assay [6] (setting [8]); 99.3% (active) in assay [6] (at 50.0 µM).

On to `CCCOC(=O)CSC#N`, for which the growth inhibition in assay [1] (setting [7]) is 39%; in assay [1] (setting [8]) it was 97% (active); in assay [1] (at 50.0 µM), 97.9% (active); in assay [2] (setting [7]), 33%; in assay [2] (setting [8]) it was 98% (active); in assay [2] (at 50.0 µM), 98% (active). The growth inhibition was 56% in assay [3] (setting [7]); 98% (active) in assay [3] (setting [8]); 98.2% (active) in assay [3] (at 50.0 µM); 28% in assay [4] (setting [7]); 95% (active) in assay [4] (setting [8]); 97.8% (active) in assay [4] (at 50.0 µM). Moreover, the growth inhibition in assay [5] (setting [7]) was 33%; in assay [5] (setting [8]), 98% (active); in assay [5] (at 50.0 µM) it was 97.8% (active); in assay [6] (setting [7]), 41%; in assay [6] (setting [8]), 98% (active); in assay [6] (at 50.0 µM) it was 98% (active).

As to `c1ccc(SSc2ccccn2)nc1`, the growth inhibition in assay [1] (setting [7]) was 17%; in assay [1] (setting [8]) it was 99% (active); in assay [1] (at 50.0 µM), 96.5% (active); in assay [2] (setting [7]), 69%; in assay [2] (setting [8]) it was 99% (active); in assay [2] (at 50.0 µM), 99.7% (active). In addition, the growth inhibition in assay [3] (setting [7]) is 49%; in assay [3] (setting [8]) it was 99% (active); in assay [3] (at 50.0 µM) it was 53.1%; in assay [4] (setting [7]) it was 0%; in assay [4] (setting [8]), 99% (active); in assay [4] (at 50.0 µM) it was 99.5% (active). In addition, the growth inhibition is 50% in assay [5] (setting [7]); 99% (active) in assay [5] (setting [8]); 99.5% (active) in assay [5] (at 50.0 µM); 62% in assay [6] (setting [7]); 99% (active) in assay [6] (setting [8]); 99.5% (active) in assay [6] (at 50.0 µM).

`O=[N+]([O-])c1ccc(Cl)cc1C(Nc1nncs1)Nc1nncs1`: the growth inhibition in assay [1] (setting [7]) is 8%; in assay [1] (setting [8]), 81% (active); in assay [1] (at 50.0 µM) it was 74.7% (active); in assay [2] (setting [7]) it was 7%; in assay [2] (setting [8]), 76% (active); in assay [2] (at 50.0 µM), 40.6%. Also, the growth inhibition in assay [3] (setting [7]) was 17%; in assay [3] (setting [8]), 84% (active); in assay [3] (at 50.0 µM), 86% (active); in assay [4] (setting [7]) it was 2%; in assay [4] (setting [8]) it was 55%; in assay [4] (at 50.0 µM) it was 41.2%. Further, the growth inhibition is -1% in assay [5] (setting [7]); 58% in assay [5] (setting [8]); 57.4% in assay [5] (at 50.0 µM); 0% in assay [6] (setting [7]); 88% (active) in assay [6] (setting [8]); 80% (active) in assay [6] (at 50.0 µM).

With `O=C1c2cccc(NCCNCCO)c2C(=O)c2cccc(NCCNCCO)c21`, the growth inhibition in assay [1] (setting [7]) was 18%; in assay [1] (setting [8]) it was 58%; in assay [1] (at 50.0 µM), -10.3%; in assay [2] (setting [7]) it was -8%; in assay [2] (setting [8]), -8%; in assay [2] (at 50.0 µM), 7%. For the same molecule, the growth inhibition is 17% in assay [3] (setting [7]); 13% in assay [3] (setting [8]); 31% in assay [3] (at 50.0 µM); 24% in assay [4] (setting [7]); 32% in assay [4] (setting [8]); 15.4% in assay [4] (at 50.0 µM). The growth inhibition in assay [5] (setting [7]) is 15%; in assay [5] (setting [8]) it was 22%; in assay [5] (at 50.0 µM), 45.1%; in assay [6] (setting [7]) it was 8%; in assay [6] (setting [8]) it was 15%; in assay [6] (at 50.0 µM), 8.2%.

As to `OC(OC/C(I)=C(/I)COC(O)C(Cl)(Cl)Cl)C(Cl)(Cl)Cl` (configuration not stated), the growth inhibition in assay [1] (setting [7]) was 28%; in assay [1] (setting [8]) it was 96% (active); in assay [1] (at 50.0 µM), 97.2% (active); in assay [2] (setting [7]), 34%; in assay [2] (setting [8]) it was 94% (active); in assay [2] (at 50.0 µM), 96.9% (active). For the same molecule, the growth inhibition in assay [3] (setting [7]) is -2%; in assay [3] (setting [8]) it was 86% (active); in assay [3] (at 50.0 µM), 94.8% (active); in assay [4] (setting [7]) it was -10%; in assay [4] (setting [8]) it was 70% (active); in assay [4] (at 50.0 µM) it was 76.7% (active). Further, the growth inhibition in assay [5] (setting [7]) is 1%; in assay [5] (setting [8]), 94% (active); in assay [5] (at 50.0 µM) it was 93.1% (active); in assay [6] (setting [7]) it was 13%; in assay [6] (setting [8]) it was 95% (active); in assay [6] (at 50.0 µM), 97.1% (active).

`CCOC1NC(=S)N(C2CCCCC2)C1(C)C` (configuration not stated): the growth inhibition in assay [1] (setting [7]) is -2%; in assay [1] (setting [8]) it was 10%; in assay [1] (at 50.0 µM), 10.8%; in assay [2] (setting [7]), -2%; in assay [2] (setting [8]) it was 3%; in assay [2] (at 50.0 µM), 1.1%. The growth inhibition in assay [3] (setting [7]) was -1%; in assay [3] (setting [8]), 11%; in assay [3] (at 50.0 µM) it was 11.8%; in assay [4] (setting [7]), -2%; in assay [4] (setting [8]) it was -11%; in assay [4] (at 50.0 µM), 75.6% (active). Moreover, the growth inhibition in assay [5] (setting [7]) was -2%; in assay [5] (setting [8]), -9%; in assay [5] (at 50.0 µM) it was -19%; in assay [6] (setting [7]) it was -6%; in assay [6] (setting [8]), 1%; in assay [6] (at 50.0 µM), 16.6%.

In the case of `OC1c2cccn2-c2cc(Cl)ccc2SC1c1ccccc1` (configuration not stated), the growth inhibition in assay [1] (setting [7]) was 2%; in assay [1] (setting [8]), 97% (active); in assay [1] (at 50.0 µM), 97% (active); in assay [2] (setting [7]), 1%; in assay [2] (setting [8]), 98% (active); in assay [2] (at 50.0 µM), 82.3% (active). Moreover, the growth inhibition in assay [3] (setting [7]) is 15%; in assay [3] (setting [8]), 97% (active); in assay [3] (at 50.0 µM), 96.2% (active); in assay [4] (setting [7]) it was -7%; in assay [4] (setting [8]), 97% (active); in assay [4] (at 50.0 µM) it was 93.2% (active). The growth inhibition was 24% in assay [5] (setting [7]); 97% (active) in assay [5] (setting [8]); 95.6% (active) in assay [5] (at 50.0 µM); 8% in assay [6] (setting [7]); 97% (active) in assay [6] (setting [8]); 94.8% (active) in assay [6] (at 50.0 µM).
